# Experimental data as given in PubChem BioAssay (NCATS).
# Results filed as inconclusive are left out. Unmarked numbers belong to inactive results. Calls of active or inactive are those of the source. Calls come from the whole dose curve; as a rule, active = well fitted inhibition curve with a large enough effect; inconclusive = small, poorly fitted or top-dose-only effect; inactive = flat fitted curve, though single readings scatter.
# Test system: CP203
# Experiment: qHTS profiling for inhibitors of Plasmodium falciparum proliferation (AID 504749); note: nearly all actives have a fitted effect of over 60% in size;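 for activity, negative = inhibition: 0% = DMSO vehicle and full inhibition = artemisinin control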
# Conditions: P. falciparum in erythrocytes, SYBR Green DNA, 72 h; series mostly up to 28.7 µM; activity, negative = inhibition: at the top concentration
# From the text: NIH National Institute of Allergy and Infectious Diseases [NIAID] NIH Chemical Genomics Center [NCGC] MLPCN Grant: None Assay Provider: Xinzhuan Su, NIAID NCGC Assay Overview: Plasmodium falciparum is a virulent malarial parasite that kills 1-2 million people worldwide each year. Transmitted by mosquitoes, the sporozoite form of the parasite enters the blood stream to infect hepatocytes, where they become merozoites that infect red blood cells (erythrocytes). Within erythrocytes, merozoites begin a […] cycle of growth and division, after which the parasite is released to infect new red blood cells. Gametocytes, which form within erythrocytes as well, circulate in the bloodstream and are ingested by the mosquito, thereby completing the life cycle. To profile malarial isolates for differential chemical responses and to identify inhibitors of malarial growth, an assay that measures P. falciparum growth and replication within erythrocytes was employed. This assay uses a DNA binding fluorescent dye (SYBR Green) to detect parasite DNA following cell lysis. Because mature erythrocytes lack DNA, only Plasmodium-derived DNA is detected.
# NCGC Assay Protocol Summary: The SYBR Green viability assay was adapted from a method described previously (Plouffe et al., 2008). For screening 3 ul culture medium was dispensed into 1536 well black clear bottom plates (Aurora Biotechnologies) using a Multidrop Combi (Thermo Fisher Scientific Inc.), 23 nL compounds in DMSO were added by a pin tool (Kalypsys), and 5 ul of erythrocytes infected with P. falciparum (0.3% parasitemia, 2.5% hematocrit final concentration) were added. The plates were incubated at 37 C in a humidified incubator in 5% CO2 for 72 h, and 2 ul lysis buffer (20 mM Tris HCl, 10 mM EDTA, 0.16% saponin, 1.6% triton X, 10X SYBR Green I supplied as 10,000X […] by Invitrogen) was added to each well. The plates were mixed for 25 sec with gentle shaking and incubated overnight at room temperature in the dark. The following morning, fluorescence intensity at 485(14) nm excitation and 535(25) nm emission wavelengths was measured on an EnVision (Perkin Elmer) plate reader. Plate reads were normalized relative to the control inhibitor (0.29 uM artemisinin) and vehicle (DMSO) wells present on each plate and then corrected by an algorithm using vehicle-only control plates at the beginning and end of the compound plate stack.
# Potency is the fitted concentration of half-maximal effect.
SMILES,"activity, negative = inhibition",Potency
N#CC(c1ccc(Cl)cc1)c1c(Cl)cc(-n2ncc(=O)[nH]c2=O)cc1Cl (centres undefined),-13.6%,
COc1cc2c(cc1OC)CC(=O)N(CCCN(C)C[C@H]1Cc3cc(OC)c(OC)cc31)CC2,-0.845%,
CC(C)CN(C[C@@H](O)[C@H](Cc1ccccc1)NC(=O)O[C@H]1CO[C@H]2OCC[C@H]21)S(=O)(=O)c1ccc(N)cc1,-6.46%,
O=C(O)c1nc(=O)[nH]c(=O)[nH]1,6.49%,
Cc1cc2nc3c(=O)[nH]c(=O)nc-3n(CC(O)C(O)C(O)CO)c2cc1C (centres undefined),-8.54%,
Clc1ccc(COC(Cn2ccnc2)c2ccc(Cl)cc2Cl)c(Cl)c1 (centres undefined),,5.1 µM (active)
COc1c(C)c2c(c(O)c1CC=C(C)CCC(=O)OCCN1CCOCC1)C(=O)OC2,,6.01 µM (active)
CN1CC(=O)N2C(Cc3c([nH]c4ccccc34)[C@H]2c2ccc3c(c2)OCO3)C1=O (some centres undefined),-1.64%,
C=C1c2cccc(O)c2C(O)=C2C(=O)[C@@]3(O)C(O)=C(C(N)=O)C(=O)[C@@H](N(C)C)[C@@H]3[C@@H](O)[C@H]12,4.31% [at 12.8 µM],
COc1ccnc(CS(=O)c2nc3ccc(OC(F)F)cc3[nH]2)c1OC (centres undefined),-13.7%,
O=C1C(CCC(O)c2ccc(F)cc2)C(c2ccc(O)cc2)N1c1ccc(F)cc1 (centres undefined),4.7%,
NS(=O)(=O)c1cc(Cl)c(Cl)c(S(N)(=O)=O)c1,0.455% [at 12.8 µM],
CS(=O)(=O)c1ccc(C2=C(c3ccccc3)C(=O)OC2)cc1,1.29%,
N#Cc1c(N(CC(=O)O)CC(=O)O)sc(C(=O)O)c1CC(=O)O,0.0588%,
